In PubChem BioAssay (NCATS):
Inconclusive results are not listed. Active and inactive are the calls of the source. The call rests on the fitted dose curve; in most records, active means well fitted curve in the direction sought with a large enough effect; inconclusive means small, poorly fitted or top-dose-only effect, or another doubt; inactive means no such curve, though single readings can be large; an effect the other way counts as inactive or inconclusive.

Tests used:
[1] = Cellular Toxicity (caspase-3) NIH 3T3 (AID 666);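 further: caspase signal read after 16 h compound exposure; 0% = DMSO basal and 100% = 100 µM tamoxifen stimulation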
Method in brief: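 NIH 3T3, 1000 cells/well, 5 hr settle then 16 hr compound at 37°C; Caspase-Glo 3/7, 20 min RT, luminescence. DMSO = basal, 100 uM tamoxifen = 100%. Hill-equation AC50, qHTS.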

[2] = Cellular Toxicity (caspase-3) Renal Proximal Tubule (AID 667); conditions: renal proximal tubule cells; at 91.7 µM (top of the series), primary cells freshly taken from rat, solvent-only wells 0%, staurosporine 100% unless noted;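 further: cells exposed to compound for 16 hours at 37 °C before detection; 0% = DMSO basal and 100% = 10 µM staurosporine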
Method in brief: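 Primary rat proximal tubule cells, 1000/well, 5 h plating at 37 °C, then compound 16 h at 37 °C. Caspase-Glo 3/7 reagent, 1 h RT, luminescence. Normalized to DMSO (basal) and 10 uM staurosporine (100%); Hill-fit AC50.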

[3] = biological target: Cytochrome P450 3A4 (Homo sapiens) (UniProt P08684); assay: qHTS Assay for Inhibitors and Substrates of Cytochrome P450 3A4 (AID 884); further: on the % scale 0 is the no-effect control and ±100 the full control effect; nearly all actives have a fitted effect of over 50% in size
Method in brief: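 Luminescent readout of luciferin produced by CYP3A4 (20 nM) dealkylation of Luciferin-PPXE, 25 uM (its KM). NADPH-driven reaction ran 60 min at RT after 10 min compound preincubation; data scaled to 57 uM ketoconazole as 100% inhibition.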

[4] = Cell Viability - LYMP2-001 (AID 921);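 further: 0% = DMSO only and full inhibition = tetraoctylammonium bromide control wells; nearly all actives have a fitted effect of over 70% in size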
Method in brief: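 Human lymphoblastoid cells (Coriell), 2500 per well, were preincubated 5 hr at 37 C, then exposed to compounds in complete medium for 24 hr at 37 C. Cellular ATP was read by CellTiter-Glo luminescence; AC50 from Hill fits of concentration-response data.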

[5] = MultiTox-Fluor Cytotoxicity Assay - LYMP1-001 - Dead Cells (AID 946);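 further: 0% = DMSO and 100% = tetraoctylammonium bromide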
Method in brief: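 AC50 from Hill fit of concentration-response; data normalized to DMSO (basal) and 15 uM tetraoctylammonium bromide (100%). LYMP1-001 lymphoblastoid cells, 2500/well, 16 hr compound at 37 C; dead-cell protease fluorescence, Ex/Em 485/520.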

[6] = Cell Viability - LYMP1-002 - Assay at 16 hr (AID 948);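 further: 0% = DMSO alone and full effect = 92 µM tetraoctylammonium bromide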
Method in brief: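 Human lymphoblastoid cells (LYMP1-002), 2500/well, were preincubated 5 hr at 37 C, then exposed to compounds for 16 hr at 37 C in complete medium. Cellular ATP was read by CellTiter-Glo luminescence after 30 min at room temperature; AC50 from Hill fits.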

[7] = MultiTox-Fluor Cytotoxicity Assay - LYMP1-002 - Live Cells (AID 955); further: on the % scale 0 is the no-effect control and ±100 the full control effect
Method in brief: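 LYMP1-002 lymphoblastoid cells; 2500 cells/well; 16 hr compound exposure, 37 C; MultiTox-Fluor reagent 60 min RT; live-cell fluorescence Ex/Em=405/510; qHTS concentration-response, Hill-equation AC50; tetraoctylammonium bromide positive control.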

[8] = MultiTox-Fluor Cytotoxicity Assay - LYMP1-002 - Dead Cells (AID 960);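 further: 0% = DMSO and 100% = tetraoctylammonium bromide; nearly all actives have a fitted effect of over 60% in size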
Method in brief: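 Readout: fluorescence at 485/520 from cell-impermeant bis-AAF-R110 cleaved by proteases leaking from damaged cells. LYMP1-002 lymphoblastoid line, 16 hr compound treatment at 37 C, concentration-response in qHTS format; Hill-equation AC50 values.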

[9] = MultiTox-Fluor Cytotoxicity Assay - LYMP1-003 - Dead Cells (AID 961);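 further: 0% = DMSO and 100% = tetraoctylammonium bromide; nearly all actives have a fitted effect of over 70% in size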
Method in brief: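 Human lymphoblastoid LYMP1-003 cells (2500/well) were treated with compounds for 16 hr at 37 C in complete medium. Dead-cell protease release was read by bis-AAF-R110 fluorescence (Ex/Em 485/520). AC50 came from Hill fits, normalized to DMSO and 15 uM tetraoctylammonium bromide.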

[10] = MultiTox-Fluor Cytotoxicity Assay - LYMP1-003 - Live Cells (AID 962);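 further: 0% = DMSO only and full loss = 92 µM tetraoctylammonium bromide; cytotoxic hits lower the live-cell protease signal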
Method in brief: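 Readout: live-cell fluorescence (Ex/Em=405/510) from GF-AFC cleavage after 60 min MultiTox-Fluor reagent at room temperature. Lymphoblastoid LYMP1-003 cells, 16 hr compound treatment, 37 C. Concentration-response fitted to standard Hill equation for AC50.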

[11] = Cell Viability - LYMP1-003 - Assay at 24 hr (AID 963);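 further: plate controls were DMSO only for no effect and tetraoctylammonium bromide positive control for full effect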
Method in brief: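 CellTiter-Glo luminescence (intracellular ATP) read after 24 hr, 37 C compound exposure of 2500 LYMP1-003 human lymphoblastoid cells/well in complete medium; qHTS concentration series; AC50 via standard Hill equation.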

[12] = Cell Viability - LYMP1-003 - Assay at 40 hr (AID 964); further: on the % scale 0 is the no-effect control and ±100 the full control effect; nearly all actives have a fitted effect of over 60% in size
Method in brief: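 LYMP1-003 lymphoblastoid cells, 2500/well; 5 hr preincubation, 40 hr compound exposure, 37 C; CellTiter-Glo 30 min RT; luminescence; Hill-fit AC50. Positive control tetraoctylammonium bromide.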

[13] = Cell Viability - LYMP2-003 (AID 965);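 further: cells exposed to compounds for 24 h before reading; 0% = DMSO only and full effect = 92 µM tetraoctylammonium bromide; nearly all actives have a fitted effect of over 50% in size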
Method in brief: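 Human lymphoblastoid cells (2500/well) were pre-incubated 5 hr at 37 C, then exposed to compounds over a concentration range for 24 hr at 37 C. Intracellular ATP was read by CellTiter-Glo luminescence; AC50 came from Hill-equation fits.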

[14] = Cell Viability - LYMP2-004 (AID 966);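 further: plate controls were DMSO only for no effect and tetraoctylammonium bromide control for full effect; nearly all actives have a fitted effect of over 65% in size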
Method in brief: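 Luminescent ATP read-out (CellTiter-Glo, 30 min RT) after 24 hr compound exposure at 37 C; 2500 lymphoblastoid cells/well, complete medium. Decrease in ATP = cytotoxicity; AC50 from standard Hill model.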

[15] = Cell Viability - LYMP2-005 (AID 967);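 further: plate controls were DMSO only for no effect and 92 µM tetraoctylammonium bromide control for full effect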
Method in brief: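 CellTiter-Glo luminescence (cellular ATP) read-out; LYMP2-005 lymphoblastoid cells, 2500/well, 5 h pre-incubation, then 24 h compound exposure at 37 C in complete medium. Tetraoctylammonium bromide positive control; AC50 by standard Hill fit.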

[16] = Cell Viability - LYMP2-009 (AID 968);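 further: 0% = DMSO alone and the full-kill end = tetraoctylammonium bromide at 92 µM; nearly all actives have a fitted effect of over 55% in size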
[17] = Cell Viability - LYMP2-011 (AID 969);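 further: 0% = DMSO only and full inhibition = 92 µM tetraoctylammonium bromide; nearly all actives have a fitted effect of over 60% in size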
Method in brief: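 Luminescent ATP read-out (CellTiter-Glo, 30 min RT) after 24 hr compound exposure at 37 C in human lymphoblastoid cells, 2500 cells/well. Decreasing ATP indicates cytotoxicity; AC50 from standard Hill fit.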

[18] = Cell Viability - LYMP2-013 (AID 970);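 further: 0% = DMSO only and full inhibition = tetraoctylammonium bromide control; nearly all actives have a fitted effect of over 55% in size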
Method in brief: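 CellTiter-Glo luminescence (cellular ATP) read after 30 min at RT. Cells: human lymphoblastoid line, 2500/well, 24 hr compound exposure at 37 C. Tetraoctylammonium bromide positive control; AC50 via standard Hill fit of qHTS titrations.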

[19] = Cell Viability - LYMP2-015 (AID 971);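 further: 0% = DMSO only and full effect = 92 µM tetraoctylammonium bromide; nearly all actives have a fitted effect of over 55% in size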
Method in brief: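 qHTS cytotoxicity: 2500 cells/well, 5 hr 37 C, compound 24 hr 37 C, CellTiter-Glo 30 min RT, luminescence. Loss of ATP = toxicity; AC50 via standard Hill fit.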

[20] = Cell Viability - LYMP2-017 (AID 972); further: on the % scale 0 is the no-effect control and ±100 the full control effect; nearly all actives have a fitted effect of over 55% in size
Method in brief: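 Luminescent ATP read-out (CellTiter-Glo, 30 min RT) reports viable cell number. Cells: human lymphoblastoid line, 2500 per well, 5 hr preincubation, 24 hr compound exposure at 37 C. AC50 is derived from qHTS concentration-response data using the standard Hill model.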

[21] = Cell Viability - LYMP2-019 (AID 973)
Method in brief: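 qHTS, 1536-well; 2500 cells/well; 5 hr pre-incubation, 24 hr compound exposure, 37 C; CellTiter-Glo added, 30 min RT; luminescence read; AC50 via standard Hill equation.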

[22] = Cell Viability - LYMP2-021 (AID 974)
Method in brief: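 ATP luminescence (CellTiter-Glo, 30 min RT) after 24 h compound exposure at 37 C; 2500 human lymphoblastoid cells/well, 5 h settle beforehand. Cytotoxicity = concentration-dependent ATP drop, AC50 by Hill fit.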

[23] = Cell Viability - LYMP2-023 (AID 975)
Method in brief: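 CellTiter-Glo luminescence after 30 min at room temperature; decrease in intracellular ATP reflects toxicity. Cells: human lymphoblastoid line, 2500/well, 24 hr compound exposure at 37 C. AC50 fitted to standard Hill equation from concentration-response.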

Chain of Cytochrome P450 3A4 (Homo sapiens) (P08684 whole entry, looked up): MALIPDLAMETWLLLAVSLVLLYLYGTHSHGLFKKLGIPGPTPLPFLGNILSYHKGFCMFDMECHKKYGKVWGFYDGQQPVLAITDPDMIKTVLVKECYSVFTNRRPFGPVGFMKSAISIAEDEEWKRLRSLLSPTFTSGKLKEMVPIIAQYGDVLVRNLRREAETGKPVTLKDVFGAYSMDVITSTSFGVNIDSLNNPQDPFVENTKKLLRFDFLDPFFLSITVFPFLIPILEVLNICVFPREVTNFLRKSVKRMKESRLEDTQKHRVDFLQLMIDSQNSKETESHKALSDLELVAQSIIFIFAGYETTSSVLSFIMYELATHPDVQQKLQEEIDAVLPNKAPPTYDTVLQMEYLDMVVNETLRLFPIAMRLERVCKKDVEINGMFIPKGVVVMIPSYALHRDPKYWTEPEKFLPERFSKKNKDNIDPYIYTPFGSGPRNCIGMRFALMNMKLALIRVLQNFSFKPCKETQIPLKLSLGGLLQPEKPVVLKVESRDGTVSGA

Clc1cc(Cl)c(-c2cc(Cl)c(Cl)cc2Cl)cc1Cl
inactive: outcome [1] | caspase-3 activation [2] -3.51% [at 91.7 µM] | Potency [3] | Potency [4] | Potency [5] | Potency [6] | outcome [7] | Potency [8] | Potency [9] | Potency [10] | Potency [11] | Potency [12] | Potency [13] | Potency [14] | Potency [15] | Potency [16] | Potency [17] | Potency [18] | Potency [19] | Potency [20] | Potency [21] | Potency [22] | Potency [23]
